Here are results for 29 molecules from PubChem BioAssay (NCI).

The panel holds about 83,000 compounds, 20% with a hit somewhere; the sample as a whole holds those more often.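 In brief: 96-well plates, 48 h treatment, single concentration, percent growth endpoint.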 A number with no mark means an inactive call. Active and inactive are the calls of the source. Rule for the calls: active = growth percent below 10; inactive = the rest.

Experiment in all cases: NCI-60 one-dose screen, 48 h (100 = growth as untreated, 0 = no growth, -100 = all killed)
Holding throughout (settings): 10 µM unless noted

In assay [1] the test system is T-47D breast.
Assay [2] relates to BT-549 breast.
Assay [3] has as its system MDA-MB-435 melanoma.
For assay [4], the system named is SW-620 colon.
The test system of assay [5] is MCF7 breast.
Assay [6] has as its system HCT-116 colon.
In assay [7] the test system is HCC-2998 colon.
Assay [8] relates to KM12 colon.

Consider `CCCCCN1C=C/C(=C\C(=O)N(C)c2ccc(Br)cc2)c2ccccc21`, for which the growth in assay [1] is 84.3%; in assay [2], 108%; in assay [3], 101%; in assay [4], 94.4%; in assay [5], 91%; in assay [6] it was 80.7%. In addition, the growth is 102% in assay [7] and 103% in assay [8].

With `CCCCCCN(C)Cc1ccc(OCCOc2ccc(CN(C)CCCCCC)cc2)cc1`, the growth in assay [1] is -13.7% (active); in assay [2], 26.2%; in assay [3], -17.4% (active); in assay [4], -70.2% (active); in assay [5], -76.3% (active); in assay [6], -96.1% (active). Moreover, the growth is -87.5% (active) in assay [7] and -19.3% (active) in assay [8].

For the molecule `NC(=O)c1cccc(-n2ccc3cc(NC(=O)Nc4cc(C(F)(F)F)cc(C(F)(F)F)c4)ccc32)n1`, the growth in assay [1] was 44.7%; in assay [2], 74.4%; in assay [3] it was 50.5%; in assay [4], 73.7%; in assay [5], 27.2%; in assay [6], 38%. The results for the growth in assay [7] and in assay [8] were 88.2% and 11.7%, respectively.

Take `Clc1nc(Nc2ccccc2)nc(Nc2ccccc2)n1`: the growth in assay [1] was 76.1%; in assay [2], 90.5%; in assay [3], 108%; in assay [4], 108%; in assay [5], 92.4%; in assay [6], 93.2%. Besides, the growth in assay [7] is 93.3%; in assay [8], 102%.

`O=S(=O)(c1ccccc1)N1CCCc2ccccc21`: the growth in assay [1] is 96.5%; in assay [2] it was 110%; in assay [3], 110%; in assay [4], 104%; in assay [5], 96.8%; in assay [6], 105%. Also, the growth is 103% in assay [7] and 100% in assay [8].

With `COc1ccc(-c2cnnc3c(-c4cccc(C(F)(F)F)c4)cnn23)cc1`, the growth in assay [1] is 48.9%; in assay [2], -34.9% (active); in assay [3], 47.2%; in assay [4] it was 79.3%; in assay [5], 73.9%; in assay [6] it was 2.24% (active). Also, the growth in assay [7] is 81.5%; in assay [8], 82.6%.

On to `CCOC(=O)c1ccc(Nc2ccnc(SCC(=O)c3ccc(C#N)cc3)n2)cc1`, for which the growth in assay [1] was 9.84% (active); in assay [2], 50.1%; in assay [3] it was 68.4%; in assay [4], 89.8%; in assay [5], 67%; in assay [6], 71.8%. Besides, the growth in assay [7] was 103%; in assay [8], 54.5%.

Turning to `Cc1ccc(C(c2c(O)c3cc(Br)ccc3[nH]c2=O)c2c(O)c3cc(Br)ccc3[nH]c2=O)cc1`, the growth is 71.6% in assay [1]; 87.4% in assay [2]; 86.3% in assay [3]; 102% in assay [4]; 80.2% in assay [5]; 82.4% in assay [6]. Besides, the growth is 94.4% in assay [7] and 88.2% in assay [8].

As to `COc1cc(Nc2cc(O)c3c(=O)cc(-c4ccccc4)oc3c2)cc(OC)c1`, the growth in assay [1] was 55.2%; in assay [2], 80.2%; in assay [3], 4.04% (active); in assay [4], 24.9%; in assay [5] it was 23.5%; in assay [6], 13%. The growth in assay [7] is 32.4%; in assay [8], 21%.

On to `CN(C)CCCn1c2c(c3ccc(-c4ccn[nH]4)cc3c1=O)C(=O)c1ccccc1-2`, for which the growth was 43.2% in assay [1]; 56.1% in assay [2]; 78.4% in assay [3]; 37.1% in assay [4]; 9.49% (active) in assay [5]; 28.9% in assay [6]. The growth in assay [7] is 53.8%; in assay [8], 18.1%.

Consider `COc1ccc(C2CC(c3cccc(Nc4ccncc4)c3)=NN2c2cc(Cl)cc(Cl)c2)cc1` (configuration not stated), for which the growth in assay [1] was 73.8%; in assay [2], 109%; in assay [3] it was -77.1% (active); in assay [4], -87.5% (active); in assay [5], -31.7% (active); in assay [6], 83.9%. The values for the growth in assay [7] and in assay [8] were -46.5% (active) and -80% (active), respectively.

For `C#CCn1cc(C=C2C(=O)NC(=S)NC2=O)c2cc(Cl)ccc21`, the growth in assay [1] is 76.6%; in assay [2] it was 24.6%; in assay [3] it was 15%; in assay [4] it was -27.5% (active); in assay [5] it was 10.6%; in assay [6], 2.51% (active). The growth in assay [7] was -4.98% (active); in assay [8], 14.4%.

Take `COc1ccccc1Nc1cc(O)c2c(=O)cc(-c3ccccc3)oc2c1`: the growth was 31.4% in assay [1]; 40.9% in assay [2]; -24.3% (active) in assay [3]; 20.8% in assay [4]; 17.3% in assay [5]; 14.1% in assay [6]. In addition, the values for the growth in assay [7] and in assay [8] were 71.9% and 36.2%, respectively.

On to `CCn1ccnc1C(=O)/C=C/c1ccc(CC(=O)Nc2ccc(F)cc2)cc1`, for which the growth in assay [1] was 24.5%; in assay [2] it was 4.63% (active); in assay [3], 20%; in assay [4], 6.04% (active); in assay [5], 25.2%; in assay [6] it was 1.33% (active). In addition, the results for the growth in assay [7] and in assay [8] were 78.8% and -14.3% (active), respectively.

Turning to `COc1cccc(/C=C2\COc3ccc(-c4ccccc4)cc3C2=O)c1`, the growth was -6.21% (active) in assay [1]; 13.1% in assay [2]; -25.8% (active) in assay [3]; -55.6% (active) in assay [4]; -3.38% (active) in assay [5]; -23.8% (active) in assay [6]. The growth was 19.4% in assay [7] and -37.3% (active) in assay [8].

Regarding `CCOC(=O)c1c(C)nc2c(c1N)C(=O)C(=O)N2Cc1ccc(C(F)(F)F)cc1`, the growth was 44% in assay [1]; 53.4% in assay [2]; 6.09% (active) in assay [3]; 35.6% in assay [4]; 11.7% in assay [5]; 27.2% in assay [6]. Moreover, the growth in assay [7] was 98.1%; in assay [8], 27.8%.

Consider `Clc1nc(Cl)c2ncn(CCOCCn3cnc4c(Cl)nc(Cl)nc43)c2n1`, for which the growth in assay [1] is -53.9% (active); in assay [2], -94.1% (active); in assay [3] it was -90.1% (active); in assay [4] it was -86.9% (active); in assay [5], -48.9% (active); in assay [6], -79.7% (active). Besides, the growth was -87.5% (active) in assay [7] and -85.9% (active) in assay [8].

For `C=CCn1c(SCC(=O)Nc2ccc(C(=O)/C=C/c3cc(OC)c(OC)c(OC)c3)cc2)nnc1-c1cc(OC)c(OC)c(OC)c1`, the growth is 60.7% in assay [1]; 52.3% in assay [2]; 3.79% (active) in assay [3]; -9.49% (active) in assay [4]; 7.87% (active) in assay [5]; -70.9% (active) in assay [6]. Further, the growth is 20.2% in assay [7] and 1.11% (active) in assay [8].

As to `Brc1ccc(C2CC(c3cccc(Nc4ccncc4)c3)=NN2c2ccccc2)cc1` (configuration not stated), the growth was 87.8% in assay [1]; 84% in assay [2]; 70.5% in assay [3]; -33.1% (active) in assay [4]; 24.5% in assay [5]; 77.4% in assay [6]. Besides, the growth in assay [7] is 19.2%; in assay [8] it was 46.9%.

With `COc1ccc(-c2nc(SC(C)C)nc(NNC(N)=O)c2C#N)cc1`, the growth is 84.8% in assay [1]; 102% in assay [2]; 3.51% (active) in assay [3]; 50.7% in assay [4]; 84.3% in assay [5]; 102% in assay [6]. In addition, the growth is 88.9% in assay [7] and 58.6% in assay [8].

In the case of `COc1ccc(C(O)c2cc3c(N)c(C(=O)Nc4cccc(OC)c4)sc3nc2C)cc1` (configuration not stated), the growth is 62.8% in assay [1]; 26.5% in assay [2]; -9.54% (active) in assay [3]; 19.9% in assay [4]; 17.8% in assay [5]; 5.98% (active) in assay [6]. Besides, the growth in assay [7] was 5.05% (active); in assay [8], 2.91% (active).

For `O=S(=O)(NCCNc1nccc(-c2c(-c3ccc(F)c(O)c3)nc3occn23)n1)c1ccccc1`, the growth is 71.9% in assay [1]; 80.8% in assay [2]; 28.1% in assay [3]; 63.5% in assay [4]; 36.5% in assay [5]; 22.6% in assay [6]. The growth is 62.1% in assay [7] and 52.6% in assay [8].

In the case of `C=C(C)[C@@H]1CC[C@]2(C(=O)NCC(=O)OC)CC[C@]3(C)[C@H](CC[C@@H]4[C@@]5(C)Cc6c([nH]c7ccccc67)C(C)(C)[C@@H]5CC[C@]43C)[C@@H]12`, the growth was 47.7% in assay [1]; 81.3% in assay [2]; 90% in assay [3]; 83% in assay [4]; 63.5% in assay [5]; 42% in assay [6]. The growth was 103% in assay [7] and 79.2% in assay [8].

In the case of `CN(C)C(C(N)=O)c1ccc(Cl)cc1` (configuration not stated), the growth in assay [1] was 102%; in assay [2] it was 100%; in assay [3], 101%; in assay [4] it was 104%; in assay [5], 106%; in assay [6] it was 94.9%. Besides, the growth in assay [7] and in assay [8] was 102% each time.

For `CCN1C(=O)/C(=c2\sc3n(c2=O)NC2C(N=3)N(CC)C(=O)N2CC)c2ccccc21` (configuration not stated), the growth in assay [1] was 36.3%; in assay [2], 58.8%; in assay [3], -38.6% (active); in assay [4], 39.5%; in assay [5], 37.2%; in assay [6] it was 12.9%. In addition, the growth in assay [7] is 58.9%; in assay [8] it was 20.1%.

With `COc1ccc2c(c1)c(CC(=O)NCCOCCOCC(=O)Nc1ccc(OC)c(C(N)=O)c1O)c(C)n2C(=O)c1ccc(Cl)cc1`, the growth in assay [1] is 81.3%; in assay [2] it was 81.1%; in assay [3], 104%; in assay [4] it was 99.4%; in assay [5], 94.6%; in assay [6] it was 93.9%. Also, the results for the growth in assay [7] and in assay [8] were 93.5% and 99.4%, respectively.

As to `COc1ccc(C(=O)c2cc(C)c(OC)c(C)c2)c(OC)c1N(C(=O)C(Cl)Cl)C(=O)C(Cl)Cl`, the growth is 52.4% in assay [1]; 5.7% (active) in assay [2]; -37.5% (active) in assay [3]; 19% in assay [4]; 13.4% in assay [5]; 4.88% (active) in assay [6]. The values for the growth in assay [7] and in assay [8] were 14.7% and 5.55% (active), respectively.

For the molecule `C=C1C(=O)O[C@H]2[C@H]1CC/C(COC(=O)CCCc1c[nH]c3ccccc13)=C\CC[C@@]1(C)O[C@@H]21`, the growth in assay [1] is 57.3%; in assay [2], 41.1%; in assay [3], 60.3%; in assay [4] it was 24.9%; in assay [5] it was 11%; in assay [6] it was -77.5% (active). Further, the growth was 102% in assay [7] and 85.7% in assay [8].

For `COc1ccc(C(=O)c2cc3c(N)c(C(=O)Nc4cccc(Br)c4C)sc3nc2C)cc1`, the growth is 54.6% in assay [1]; 33.5% in assay [2]; -10.4% (active) in assay [3]; 23.4% in assay [4]; 17.5% in assay [5]; 6.78% (active) in assay [6]. Moreover, the growth in assay [7] was 18.1%; in assay [8], 11.3%.
